Reference: PubChem BioAssay
Several values for one entry are separate records, joined by “and”; a condition that tells them apart may be missing. Equal entries are not always repeated. For part of these data: Entries with a potency or affinity are not part of this list. Activity calls are given as the source filed them.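 How the source made its calls, unless noted: active means thallium flux through the channel raised or lowered by more than 3 SD from vehicle-only wells, actives on both sides; inactive means the rest.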

Assays:
[1] = blockers of polyQ-driven CASP3 activation – cell-based (AID 1583); conditions: polyglutamine-induced caspase-3 activation, cell assay; stronger effect = higher value;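 tested at 10 µM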
[2] = yeast 75Q aggregation reduction – 75Q-TubU reporter (AID 1593); conditions: Yeast 75Q polyglutamine aggregation reporter
[3] = restoration of touch response, mutant HTT neurons – whole organism, C. elegans mechanosensory neurons, N-terminal huntingtin (AID 1599); conditions: C. elegans polyQ-huntingtin mechanosensory neurons, stronger effect = higher value
[4] = blockers of cytochrome c efflux from mitochondria – biochemical, purified mitochondria (AID 1603); conditions: stronger effect = lower value;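 further: mouse liver mitochondria challenged with calcium chloride; signal normalized to the plate average as 100%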
[5] = polyglutamine aggregate formation blockers (AID 1604); conditions: polyglutamine-induced protein aggregation inhibition assay; stronger effect = higher value; tested at 2.5 µM
[6] = glutamate transport activators, MN-1 cells, MN-1 cell line (AID 1612); conditions: MN-1 motor neuron cells, stronger effect = higher value;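 further: tested at 1 µM final; 0% = mean of DMSO vehicle wells on each plate; positive means more glutamate uptake than control and negative means less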
[7] = 75Q-TubH aggregate inhibition, S. cerevisiae, yeast (AID 1616); conditions: S. cerevisiae 75Q-TubH polyglutamine aggregation suppression; stronger effect = higher value
[8] = signal quenchers or enhancers, Cy5 substrate/SSB – biochemical, NIH Clinical Collection, E. coli SSB, artefact control for HCV NS3 helicase inhibitor project (AID 743268; call rule not given here); conditions: Cy5-oligo bound E. coli SSB, fluorescence interference
[9] = tested on: Hepatitis C virus NS3 helicase; assay: blockers of NS3h binding to DNA – biochemical, fluorescence polarization, NIH Clinical Collection, primary screen (AID 743270; call rule not given here); conditions: NS3 helicase binding to Cy5-dT15 DNA, stronger effect = higher value, concentration not given here
[10] = molecular target: Single-stranded DNA-binding protein (Escherichia coli (strain K12)) (UniProt P0AGE0); assay: SSB-ssDNA binding inhibitors – biochemical, fluorescence polarization, NIH Clinical Collection, counter-screen for HCV NS3 helicase inhibitor project (AID 743271; in the data active means inhibition above about 28%); conditions: E. coli SSB-DNA binding, stronger effect = higher value, concentration not given here
[11] = compounds distorting NS3 helicase fluorescence signal – biochemical, NIH Clinical Collection, artefact control for HCV NS3 helicase inhibitor project (AID 743272; call rule not given here;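 further: HCV NS3 helicase with a Cy5 labelled single stranded DNA probe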); conditions: fluorescence interference counterscreen, HCV NS3 helicase assay; stronger effect = lower value
[12] = molecular target: Calcium-activated potassium channel subunit alpha-1 (Homo sapiens) + Leucine-rich repeat-containing protein 26 (Homo sapiens) (UniProt Q12791+Q2I0M4); assay: BK channel mutant inhibitors and activators – cell-based, U2OS BacMam, thallium flux, beta subunits, selectivity assay, profiling panel (AID 1259406); conditions: U2OS BacMam BK variants, F380Y/Slo1WT/gamma1, at 30 µM;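 further: initial slope of Thallos dye fluorescence rise after thallium is added; log ratio against the mean of 0.3% DMSO vehicle wells on the same plate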
Chain of Calcium-activated potassium channel subunit alpha-1 (Homo sapiens) + Leucine-rich repeat-containing protein 26 (Homo sapiens) (Q2I0M4 whole entry, looked up, one chain of several): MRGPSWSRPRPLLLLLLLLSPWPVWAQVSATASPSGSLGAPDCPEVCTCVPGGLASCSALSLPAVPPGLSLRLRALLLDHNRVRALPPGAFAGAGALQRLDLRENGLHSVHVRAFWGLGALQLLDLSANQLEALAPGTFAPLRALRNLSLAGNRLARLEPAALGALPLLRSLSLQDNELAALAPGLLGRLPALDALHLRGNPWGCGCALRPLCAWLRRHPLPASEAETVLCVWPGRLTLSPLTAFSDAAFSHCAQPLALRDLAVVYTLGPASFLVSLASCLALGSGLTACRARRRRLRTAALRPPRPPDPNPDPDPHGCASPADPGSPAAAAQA

R275C = assay: as above; conditions: U2OS BacMam BK variants, at 30 µM
R275C/beta1 = assay: as above; conditions: U2OS BacMam BK variants, at 30 µM
R275C/beta2Delta = assay: as above; conditions: U2OS BacMam BK variants, at 30 µM
R275C/beta4 = assay: as above; conditions: U2OS BacMam BK variants, at 30 µM
R275C/Slo1WT/beta2 = assay: as above; conditions: U2OS BacMam BK variants, at 30 µM

| SMILES | inhibition [1] [%] | score [2] | rescue above control [3] | cytochrome c release ratio [4] | inhibition of aggregation [5] [%] | glutamate uptake change [6] [%] | aggregation suppression score [7] | fluorescence ratio [8] | inhibition [9] | inhibition [10] | fluorescence ratio [11] | log fold change Tl+ flux [12] | log fold change Tl+ flux (R275C) | log fold change Tl+ flux (R275C/beta1) | log fold change Tl+ flux (R275C/beta2Delta) | log fold change Tl+ flux (R275C/beta4) | log fold change Tl+ flux (R275C/Slo1WT/beta2) |
| --- | --- | --- | --- | --- | --- | --- | --- | --- | --- | --- | --- | --- | --- | --- | --- | --- | --- |
| CC1Cc2ccccc2N1NC(=O)c1ccc(Cl)c(S(N)(=O)=O)c1 (stereo unspecified) | 11.1 | 1.1 | 19 | 0.89 | 85.9 | -15 | 1.3 | 0.31 (active) | 0.45% (inactive) | 1.05% (inactive) | 0.97 (inactive) | -0.0185 (inactive) | 0.0209 (inactive) | 0.0126 (inactive) | -0.00869 (inactive) | 0.00861 (inactive) | -0.000687 (inactive) |
| NNCCc1ccccc1 | 3.3 | 0.97 | -3.55 | 1.02 | 15.4 | 2.77 | 1.47 | 0.99 (inactive) and 1.14 (inactive) | 1.19% (inactive) and -5.91% (inactive) | -0.87% (inactive) and -0.48% (inactive) | 0.96 (inactive) and 1.02 (inactive) | -0.00263 (inactive) | -0.025 (inactive) | 0.00562 (inactive) | -0.0402 (inactive) | -0.0112 (inactive) | 0.022 (inactive) |
| CC(COc1ccccc1)N(CCCl)Cc1ccccc1 (stereo unspecified) | 31.4 | 0.5 | 11.3 | 4.04 | 33.3 | 18.7 | 0.789 | 1.06 (inactive) | -5% (inactive) | -0.48% (inactive) | 0.95 (inactive) | -0.0217 (inactive) | -0.0819 (inactive) | 0.0364 (inactive) | -0.0434 (inactive) | 0.0533 (inactive) | -0.0106 (inactive) |
